Source: PubChem BioAssay AID2391 (Southern Research Specialized Biocontainment Screening …, 2010)
In all, about 310,000 compounds went through this assay and about 410 (0.13%) were called active. About 2% were inconclusive and are not listed. Not all results are given here. Measured potencies and affinities stand elsewhere. A number with no mark means an inactive call. The rule behind the calls is not given here.

Assay: inhibition of RSV-induced cytopathic effect – HEp-2 cells, primary 10 µM value included (AID 2391)
Conditions: at 10 µM, stronger effect = higher value
In the case of `O=C(CSc1nccc(=O)[nH]1)c1ccccc1Br`, the CPE inhibition was 2.89%.
With `COc1ccc(C)cc1NC(=O)CSc1nnnn1C1CCCC1` the CPE inhibition was 2.31%.
With `Cc1cc(=O)[nH]c(NCc2ccc(Cl)cc2)n1` the CPE inhibition was 0.3%.
With `Cc1ccsc1C(=O)NNC(=O)C1C2C=CC(C2)C1C(=O)O` (centres undefined) the CPE inhibition was 0.87%.
Work on `COc1ccc(OCc2nnc(SCC(=O)Nc3cccc(Cl)c3)o2)cc1` yielded a CPE inhibition of 2.31%.
Work on `CSc1nnc(-c2sc3cc(Cl)ccc3c2Cl)n1C` yielded a CPE inhibition of 14%.
In the case of `CCn1c(SC)nnc1-c1nnc(SC)n1CC`, the CPE inhibition was 3.28%.
In the case of `O=C(Cn1nc(-c2ccccc2)c2ccccc2c1=O)Nc1ccc(F)cc1`, the CPE inhibition was 2.89%.
`COc1ccc(CNC(=O)c2coc(=O)c3ccccc23)cc1` showed a CPE inhibition of 5.17%.
In the case of `COc1ccc(CNC(=O)c2coc(=O)c3ccccc23)c(OC)c1`, the CPE inhibition was -0.36%.
With `C#CCn1c(S(=O)(=O)Cc2ccccc2Cl)nc(-c2ccccc2)c1-c1ccccc1` the CPE inhibition was -0.31%.
Work on `C#CCn1c(S(=O)(=O)Cc2ccc(OC)cc2)nc(-c2ccccc2)c1-c1ccccc1` yielded a CPE inhibition of 3.68%.
`Cc1cc([N+](=O)[O-])nn1CCCC(=O)O` gave a CPE inhibition of 5.17%.
Work on `CN(NC(=O)c1cccc(Cl)c1)c1nc(-c2ccccc2)nnc1C(F)(F)F` yielded a CPE inhibition of 3.22%.
For `CCN(CC(=O)Nc1cc(Cl)ccc1C)C(=O)CSCc1c(C)noc1C`, the CPE inhibition was 16.3%.
Molecule `CCN(CC(=O)Nc1cc(Cl)ccc1C)C(=O)CCOc1ccc(C)cc1` has a CPE inhibition of 0.1%.
In the case of `COc1ccc(C(=O)NCC(=O)N/N=C/c2c(C)[nH]c3ccccc23)cc1`, the CPE inhibition was 6.54%.
Molecule `COc1cc(C(=O)NCC(=O)N/N=C/c2c(C)[nH]c3ccccc23)cc(OC)c1OC` has a CPE inhibition of 3.1%.
`CC(=O)c1ccc(N2CCN(C(=O)c3nn(Cc4ccccc4)c(=O)c4ccccc34)CC2)cc1` showed a CPE inhibition of 5.5%.
Work on `COc1ccc(NC(=O)Cn2nnc(-c3ccccc3NC(=O)c3ccco3)n2)cc1` yielded a CPE inhibition of 0.17%.
`COc1ccccc1NC(=O)c1sc2ncn(Cc3cccc4ccccc34)c(=O)c2c1C` gave a CPE inhibition of 2.87%.
Molecule `COc1ccccc1N(CC(=O)Nc1ccc(F)c(F)c1)S(C)(=O)=O` has a CPE inhibition of 0.09%.
Work on `Nc1ccn([C@@H]2O[C@H](CO)[C@@H](O)C2O)c(=O)n1` (some centres undefined) yielded a CPE inhibition of -2.12%.
Molecule `Nc1ccn([C@@H]2O[C@H](CO)[C@@H](O)[C@@H]2O)c(=O)n1` has a CPE inhibition of -0.64%.
With `O=c1ccn([C@@H]2O[C@H](CO)[C@@H](O)[C@H]2O)c(=O)[nH]1` the CPE inhibition was -0.56%.
In the case of `O=c1[nH]c(=O)n(C2OC(CO)C(O)C2O)cc1Br` (centres undefined), the CPE inhibition was -0.14%.
Work on `CCOc1ccccc1Nc1cc(C)nc2nnnn12` yielded a CPE inhibition of -1.74%.
Molecule `Cc1ccc(S(=O)(=O)[N-]c2nc3ccccc3nc2-n2cc[n+](CCC(C)C)c2)cc1` has a CPE inhibition of 0.13%.
`COc1cc(NC(=S)N2CCN(Cc3ccccc3)CC2)cc(OC)c1` gave a CPE inhibition of 4.9%.
Work on `Cc1cc(/C=C2/NC(=O)NC2=O)c(C)n1-c1ccccn1` yielded a CPE inhibition of 2.98%.
With `Cc1cc(/C=C2/NC(=O)NC2=O)c(C)n1C` the CPE inhibition was 3.8%.
`Cc1cc(/C=C2/C(=O)NN(c3ccccc3)C2=O)c(C)n1-c1cccc(O)c1` gave a CPE inhibition of 1.07%.
With `Cc1cc(/C=C2/NC(=O)NC2=O)c(C)n1-c1ccncc1` the CPE inhibition was 19.7%.
Work on `Cc1cc(/C=C2\C(=O)NN(c3ccccc3)C2=O)c(C)n1-c1ccccc1O` yielded a CPE inhibition of -1.31%.
`Cc1cccc(-n2c(C)cc(/C=C3\NC(=O)NC3=O)c2C)c1` showed a CPE inhibition of 5.86%.
`O=C(NNC1=NS(=O)(=O)c2ccccc21)c1ccccc1Cl` gave a CPE inhibition of 1.71%.
Work on `CC(CC(=O)NC1CCCCC1)S(=O)(=O)c1ccc2c(c1)CCN2C(=O)C1CC1` (centres undefined) yielded a CPE inhibition of 0.99%.
With `CCC(=O)Nc1ccc(C(=O)CSc2nnc(-c3cccnc3)o2)cc1` the CPE inhibition was -0.13%.
Work on `COc1cc([N+](=O)[O-])ccc1NC(=O)CSc1ccccn1` yielded a CPE inhibition of 4.53%.
`O=C(Nc1ccc(O)c2c(=O)cc(-c3ccccc3Cl)oc12)c1cccc(Cl)c1` showed a CPE inhibition of -0.66%.
For `CSc1cc(-c2ccc(Cl)cc2)c(C(=O)NN)s1`, the CPE inhibition was 0.87%.
`COC(=O)c1nc(N)sc1C` gave a CPE inhibition of 1.76%.
For `COc1ccc(S(=O)(=O)N2CC(C(=O)O)Oc3ccc(CC(=O)O)cc32)cc1` (centres undefined), the CPE inhibition was 1.19%.
For `O=C(Nc1ccc(N2CCOCC2)c(Cl)c1)c1cccnc1`, the CPE inhibition was 4.29%.
Work on `O=C(Nc1ccc(N2CCCC2)c(Cl)c1)c1cccnc1` yielded a CPE inhibition of 5.52%.
`O=C(CSc1nnc2ccccn12)NC(=O)NC1CCCC1` showed a CPE inhibition of 0.11%.
For `COc1cccc(OC)c1C(=O)Nc1ccc(C)cc1C(=O)c1ccccc1`, the CPE inhibition was 6.46%.
With `Cc1nc(CCNS(=O)(=O)c2cccnc2)cs1` the CPE inhibition was -0.89%.
`COc1ccc(NC(=O)c2cn(-c3ccccc3)nc2-c2cc3ccccc3o2)cc1` showed a CPE inhibition of 14.1%.
For `O=C(Nc1ccc([N+](=O)[O-])cc1)c1cn(-c2ccccc2)nc1-c1cc2ccccc2o1`, the CPE inhibition was 0.46%.
For `COc1cc(C=O)ccc1OCc1cccc(Br)c1`, the CPE inhibition was 1.17%.
Molecule `CC(=O)Nc1cccc(NC(=O)c2cccc(S(=O)(=O)N3CCN(Cc4ccccc4)CC3)c2)c1` has a CPE inhibition of 1.07%.
Molecule `O=C(Nc1ccc2c(c1)OCO2)[C@@H]1[C@@H]2C(=O)N(C3CCCCC3)C(=O)[C@@H]2C2c3ccccc3C=CN21` (some centres undefined) has a CPE inhibition of 2.62%.
For `COc1ccc(C(C[N+](=O)[O-])c2c(C)cc3ccccn23)c(OC)c1` (centres undefined), the CPE inhibition was 3.91%.
Work on `COc1ccc(C(C[N+](=O)[O-])c2c(-c3ccccc3)cc3ccccn23)cc1` (centres undefined) yielded a CPE inhibition of 7.08%.
Molecule `COC(=O)CSc1nc2ccc(NC(=O)CSc3nnnn3Cc3ccccc3)cc2s1` has a CPE inhibition of 1.43%.
Molecule `COc1ccccc1OCCOCCOc1c(C)cc(C)cc1Br` has a CPE inhibition of 1.97%.
Work on `CCOc1ccccc1CNC(=O)c1cc2occc2n1C` yielded a CPE inhibition of 2.63%.
In the case of `CCOc1ccccc1CNC(=O)c1c([N+](=O)[O-])c(C)nn1C`, the CPE inhibition was 0.22%.
With `CCOc1ccccc1CNC(=O)c1cn(C)c(=O)c2c1c1ccccc1n2C` the CPE inhibition was 6.47%.
Molecule `COc1ccccc1CNC(=O)c1cc2c(=O)[nH]c3ccccc3c2n1C` has a CPE inhibition of 16.5%.
`CCOc1ccccc1CNC(=O)Cn1c(=O)oc2ccccc21` gave a CPE inhibition of -0.15%.
`COc1ccccc1CNC(=O)c1oc2ccccc2c1C` showed a CPE inhibition of 1.89%.
`Cc1cc(NC(=O)CCC(=O)N(CC(=O)NCC2CCCO2)c2cccc(F)c2)no1` (centres undefined) showed a CPE inhibition of 0.87%.
For `CC(=O)NC1(C(F)(F)F)C(=O)Nc2c1c(=O)[nH]c(=O)n2-c1ccccc1` (centres undefined), the CPE inhibition was -0.08%.
`CCCCCCC(=O)N1CCC(c2nc3c(nnn3Cc3ccccc3Cl)c(=O)[nH]2)CC1` showed a CPE inhibition of -3.63%.
Molecule `Cc1ccc(Nc2ccc(S(=O)(=O)N3CCOCC3)cc2[N+](=O)[O-])cc1C` has a CPE inhibition of 7.23%.
Molecule `CC1=Nc2cc(C(=O)N3CCCCC3)ccc2Sc2ccc(C)cc21` has a CPE inhibition of 4.9%.
With `CC1=Nc2cc(C(=O)N3CCCC3)ccc2Sc2ccc(C)cc21` the CPE inhibition was 3.72%.
In the case of `COc1ccc(N2CCN(c3nc(C)c(C)c(=O)[nH]3)CC2)cc1`, the CPE inhibition was 1.02%.
Molecule `COCCOc1cc(NC(=O)CS(=O)CC(=O)N(C)C)c(Cl)cc1Cl` (centres undefined) has a CPE inhibition of 1.9%.
Work on `O=C(Nc1ccccc1)c1ccc(NC(=O)C2CC2)cc1` yielded a CPE inhibition of 2.88%.
For `O=C(Nc1ccc(Nc2ccccc2)cc1)C1CC1`, the CPE inhibition was 0.83%.
`CNC(=O)CO/N=C/c1ccc(N(C)C)cc1` showed a CPE inhibition of 2.24%.
`COc1ccc2cc(CN(Cc3cccnc3)S(=O)(=O)c3ccccc3)c(=O)[nH]c2c1` gave a CPE inhibition of 5.1%.
For `CCCNC(=O)c1cc(S(=O)(=O)N2CCCCC2)ccc1N1CCOCC1`, the CPE inhibition was -0.63%.
Molecule `CCC(=O)Nc1nonc1-c1nc2ccccc2n1CC(C)C` has a CPE inhibition of 4.88%.
`CCn1c(-c2nonc2NC(=O)c2ccccc2)nc2ccccc21` gave a CPE inhibition of -1.62%.
In the case of `CC(C)NC(=O)CSc1ccccc1C(=O)NNC(=O)Cn1ccc(C(F)(F)F)n1`, the CPE inhibition was -1.83%.
`CCOc1ccc(C(C)=O)cc1CN1C(=O)NC2(CCCCCC2)C1=O` showed a CPE inhibition of -0.88%.
`CCOC(=O)c1nn(-c2ccccc2)c(=O)cc1OCC(=O)Nc1cc(C)ccc1OC` showed a CPE inhibition of 0.86%.
With `O=C(NCc1cccs1)C1CCN(C(=O)NCc2ccccc2)CC1` the CPE inhibition was 0.51%.
`COc1cc2c3c(c1)/C(=C1/SC(=S)NC1=O)C(=O)N3C(C)(C)C=C2C` showed a CPE inhibition of 17.4%.
Molecule `CCN1C(=O)/C(=C2/C(=O)N3c4c(cc(OC(C)=O)cc42)C(C)=CC3(C)C)SC1=S` has a CPE inhibition of 7.27%.
Work on `Cc1ccc(OCCNC(=O)CCc2ccccc2)cc1C` yielded a CPE inhibition of -0.93%.
For `CCc1nccn1S(=O)(=O)c1ccc2ccccc2c1`, the CPE inhibition was 1.31%.
For `O=C(N/N=C/c1cccnc1)c1cc(C2CC2)nc2ccccc12`, the CPE inhibition was 1.57%.
`C/C(N)=C(/C#N)C(=O)CSc1cc(C)c2ccccc2n1` gave a CPE inhibition of 12.3%.
With `Cc1cc(C)c2nc(SCC#N)cc(C)c2c1` the CPE inhibition was 11.1%.
Work on `CC(C)S(=O)(=O)CC(=O)c1ccc(Cl)cc1` yielded a CPE inhibition of 1.72%.
With `O=C(Cn1c2ccccc2c2nc3n(c(=O)c21)CCS3)Nc1ccccc1` the CPE inhibition was 0.68%.
For `Cc1ccc(C(=O)Nc2ccc3c(c2)C(=O)NC3=O)cc1`, the CPE inhibition was 3.34%.
Work on `COc1cc(OC)cc(-c2nnc(SCc3c(F)cccc3Cl)o2)c1` yielded a CPE inhibition of 9.5%.
For `COc1cc(-c2nnc(SCc3ccccc3Cl)o2)cc(OC)c1OC`, the CPE inhibition was 10.5%.
